Unmarked numbers belong to inactive results.
Columns and labels:
Assay in all cases: log2 ratio of Biotin-Ahx-Ub-VS probe labelling (fragment/DMSO); higher = less target engagement (more negative = stronger competition), active = hit call of the paper (q ≤ 0.05, log2 ratio ≤ -1)
Conditions in all cases: compound concentration: 200 uM; treatment time: 3 h
ALG13 = target: T1, ALG13 (UniProt Q9NP73)
T1 sequence (whole entry): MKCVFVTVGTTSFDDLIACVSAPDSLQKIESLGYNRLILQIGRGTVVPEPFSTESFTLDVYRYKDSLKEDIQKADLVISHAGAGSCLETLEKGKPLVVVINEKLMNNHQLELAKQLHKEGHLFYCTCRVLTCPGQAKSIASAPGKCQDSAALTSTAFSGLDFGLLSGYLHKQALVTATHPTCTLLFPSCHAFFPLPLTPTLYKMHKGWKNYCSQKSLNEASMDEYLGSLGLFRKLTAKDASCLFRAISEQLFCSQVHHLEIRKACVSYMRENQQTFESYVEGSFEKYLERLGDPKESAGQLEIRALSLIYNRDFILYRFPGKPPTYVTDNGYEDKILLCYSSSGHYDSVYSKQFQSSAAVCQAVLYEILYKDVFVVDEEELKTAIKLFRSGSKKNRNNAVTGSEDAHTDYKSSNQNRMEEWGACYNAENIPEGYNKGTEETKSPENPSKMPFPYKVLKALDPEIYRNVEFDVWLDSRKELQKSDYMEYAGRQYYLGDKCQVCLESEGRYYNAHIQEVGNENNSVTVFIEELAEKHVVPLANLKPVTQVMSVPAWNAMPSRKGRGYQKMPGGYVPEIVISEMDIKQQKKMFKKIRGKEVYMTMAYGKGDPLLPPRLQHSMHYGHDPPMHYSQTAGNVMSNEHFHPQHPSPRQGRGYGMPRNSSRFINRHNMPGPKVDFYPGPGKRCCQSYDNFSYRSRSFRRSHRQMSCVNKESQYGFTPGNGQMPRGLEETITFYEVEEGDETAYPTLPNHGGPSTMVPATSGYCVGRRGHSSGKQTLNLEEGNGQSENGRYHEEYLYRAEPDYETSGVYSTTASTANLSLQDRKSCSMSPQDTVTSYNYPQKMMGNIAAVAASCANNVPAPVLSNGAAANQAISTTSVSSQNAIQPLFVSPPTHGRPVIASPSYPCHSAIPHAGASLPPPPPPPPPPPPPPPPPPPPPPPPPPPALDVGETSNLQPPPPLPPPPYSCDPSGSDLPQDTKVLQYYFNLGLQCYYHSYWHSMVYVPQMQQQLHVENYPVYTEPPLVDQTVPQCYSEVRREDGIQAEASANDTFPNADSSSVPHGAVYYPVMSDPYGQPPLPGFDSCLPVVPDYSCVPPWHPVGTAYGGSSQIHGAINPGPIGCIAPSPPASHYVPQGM
In short: (§1)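 Lysate from HEK293T cells, 495 µg per sample in Tris/CHAPS/IGEPAL buffer with protease inhibitors, was treated for 3 h in triplicate with fragment at 200 µM or vehicle. Biotin-Ahx-Ub-VS was next added at 0.5 µM final for 1 h. The labelled DUBs were enriched with NeutrAvidin, digested with LysC and trypsin, and run by diaPASEF LC-MS/MS, with values given as average log2 fragment/vehicle ratios by unpaired t-test on global-median-normalised Spectronaut quantities of proteins with ≥2 unique peptides.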

ATXN3 = ATXN3 (UniProt P54252)
In short: as §1

BAP1 = target: T2, BAP1 (UniProt Q92560)
T2 sequence (whole entry): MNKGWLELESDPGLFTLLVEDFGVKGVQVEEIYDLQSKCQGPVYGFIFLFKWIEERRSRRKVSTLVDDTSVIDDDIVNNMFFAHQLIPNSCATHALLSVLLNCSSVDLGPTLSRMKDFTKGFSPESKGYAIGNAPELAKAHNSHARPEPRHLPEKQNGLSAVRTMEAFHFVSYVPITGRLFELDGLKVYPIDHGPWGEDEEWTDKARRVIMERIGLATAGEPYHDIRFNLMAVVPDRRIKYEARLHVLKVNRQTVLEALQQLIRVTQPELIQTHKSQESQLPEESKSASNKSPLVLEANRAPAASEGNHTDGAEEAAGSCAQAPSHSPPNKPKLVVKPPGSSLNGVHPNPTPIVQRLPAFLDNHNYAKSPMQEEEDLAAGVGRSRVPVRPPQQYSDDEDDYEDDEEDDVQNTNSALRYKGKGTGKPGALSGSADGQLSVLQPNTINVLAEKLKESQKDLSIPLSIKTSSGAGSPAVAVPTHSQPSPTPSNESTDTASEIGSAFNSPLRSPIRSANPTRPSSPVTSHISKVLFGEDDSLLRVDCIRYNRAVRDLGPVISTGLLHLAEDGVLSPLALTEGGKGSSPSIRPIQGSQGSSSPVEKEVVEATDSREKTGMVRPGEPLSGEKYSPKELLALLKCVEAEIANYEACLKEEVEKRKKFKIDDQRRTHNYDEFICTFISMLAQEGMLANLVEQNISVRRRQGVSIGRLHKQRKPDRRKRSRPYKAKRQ
In short: as §1

EIF3F = EIF3F (UniProt O00303)
In short: as §1

EIF3H = EIF3H (UniProt O15372)
In short: as §1

FAM105A = target: T3, FAM105A (UniProt Q9NUU6)
T3 sequence (whole entry): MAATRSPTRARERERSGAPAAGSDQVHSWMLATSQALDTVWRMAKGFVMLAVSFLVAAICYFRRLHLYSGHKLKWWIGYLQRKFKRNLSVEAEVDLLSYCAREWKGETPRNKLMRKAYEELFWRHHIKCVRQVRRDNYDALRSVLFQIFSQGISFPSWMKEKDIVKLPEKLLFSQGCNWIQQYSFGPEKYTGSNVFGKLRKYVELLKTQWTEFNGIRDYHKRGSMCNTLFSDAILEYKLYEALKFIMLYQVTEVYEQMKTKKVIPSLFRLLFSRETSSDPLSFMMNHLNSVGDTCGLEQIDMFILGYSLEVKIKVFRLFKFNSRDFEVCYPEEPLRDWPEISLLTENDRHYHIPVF
In short: as §1

OTUB1 = OTUB1 (UniProt Q96FW1)
In short: as §1

OTUD4 = target: T4, OTUD4 (UniProt Q01804)
T4 sequence (whole entry): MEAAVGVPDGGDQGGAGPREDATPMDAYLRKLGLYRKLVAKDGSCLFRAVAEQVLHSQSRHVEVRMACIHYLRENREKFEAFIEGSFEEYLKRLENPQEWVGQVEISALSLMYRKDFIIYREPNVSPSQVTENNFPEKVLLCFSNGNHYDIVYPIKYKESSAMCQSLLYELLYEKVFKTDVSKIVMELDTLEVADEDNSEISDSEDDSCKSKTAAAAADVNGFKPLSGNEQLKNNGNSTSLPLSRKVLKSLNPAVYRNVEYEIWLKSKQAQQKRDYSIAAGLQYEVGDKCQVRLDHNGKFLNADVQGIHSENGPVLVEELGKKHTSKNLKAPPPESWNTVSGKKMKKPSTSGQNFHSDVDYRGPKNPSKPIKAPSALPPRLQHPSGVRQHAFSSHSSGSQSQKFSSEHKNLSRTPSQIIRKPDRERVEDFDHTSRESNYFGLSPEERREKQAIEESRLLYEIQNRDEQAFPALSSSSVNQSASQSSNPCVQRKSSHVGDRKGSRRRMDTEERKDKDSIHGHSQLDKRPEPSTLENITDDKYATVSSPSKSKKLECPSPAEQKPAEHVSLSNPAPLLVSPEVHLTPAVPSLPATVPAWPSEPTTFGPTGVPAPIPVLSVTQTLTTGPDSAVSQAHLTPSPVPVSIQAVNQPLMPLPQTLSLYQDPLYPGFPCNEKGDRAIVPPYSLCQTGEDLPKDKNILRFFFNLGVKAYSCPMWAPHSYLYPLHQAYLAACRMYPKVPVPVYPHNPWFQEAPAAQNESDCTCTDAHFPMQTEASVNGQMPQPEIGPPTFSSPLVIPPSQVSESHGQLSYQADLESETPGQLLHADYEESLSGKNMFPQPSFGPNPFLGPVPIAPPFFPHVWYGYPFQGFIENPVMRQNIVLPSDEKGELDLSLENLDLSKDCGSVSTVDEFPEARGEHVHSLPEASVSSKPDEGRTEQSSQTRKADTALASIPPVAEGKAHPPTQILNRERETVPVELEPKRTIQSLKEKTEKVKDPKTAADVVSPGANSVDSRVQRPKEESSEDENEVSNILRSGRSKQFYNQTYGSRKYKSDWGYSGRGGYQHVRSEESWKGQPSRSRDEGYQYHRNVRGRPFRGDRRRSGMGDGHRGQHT
In short: as §1

OTUD5 = target: T5, OTUD5 (UniProt Q96G74)
T5 sequence (whole entry): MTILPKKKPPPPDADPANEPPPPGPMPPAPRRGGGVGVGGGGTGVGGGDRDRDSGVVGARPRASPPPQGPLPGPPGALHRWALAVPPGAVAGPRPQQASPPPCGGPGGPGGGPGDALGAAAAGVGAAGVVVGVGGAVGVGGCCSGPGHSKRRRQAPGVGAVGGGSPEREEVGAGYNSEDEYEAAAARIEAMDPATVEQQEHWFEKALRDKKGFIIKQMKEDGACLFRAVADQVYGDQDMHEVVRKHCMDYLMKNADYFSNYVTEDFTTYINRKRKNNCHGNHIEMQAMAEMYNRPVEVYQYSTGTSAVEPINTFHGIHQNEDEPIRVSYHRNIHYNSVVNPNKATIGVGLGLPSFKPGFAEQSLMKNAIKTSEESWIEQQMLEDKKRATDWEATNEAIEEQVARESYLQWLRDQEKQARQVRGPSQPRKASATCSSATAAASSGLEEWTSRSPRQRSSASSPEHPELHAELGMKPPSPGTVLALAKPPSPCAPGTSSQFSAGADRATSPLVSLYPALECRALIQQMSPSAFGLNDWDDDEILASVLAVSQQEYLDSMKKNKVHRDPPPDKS
In short: as §1

EIF3F, sequence (O00303 whole entry): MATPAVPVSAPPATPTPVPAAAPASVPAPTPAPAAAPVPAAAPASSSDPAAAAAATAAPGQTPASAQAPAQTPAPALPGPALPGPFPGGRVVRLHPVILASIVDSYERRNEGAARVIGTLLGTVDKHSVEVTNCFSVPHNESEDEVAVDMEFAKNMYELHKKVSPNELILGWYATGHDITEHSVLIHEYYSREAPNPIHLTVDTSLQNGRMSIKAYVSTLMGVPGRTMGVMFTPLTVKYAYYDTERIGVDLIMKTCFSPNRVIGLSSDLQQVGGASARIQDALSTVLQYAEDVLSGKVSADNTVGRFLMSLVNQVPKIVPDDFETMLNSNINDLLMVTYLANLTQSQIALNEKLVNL
ATXN3, sequence (P54252 whole entry): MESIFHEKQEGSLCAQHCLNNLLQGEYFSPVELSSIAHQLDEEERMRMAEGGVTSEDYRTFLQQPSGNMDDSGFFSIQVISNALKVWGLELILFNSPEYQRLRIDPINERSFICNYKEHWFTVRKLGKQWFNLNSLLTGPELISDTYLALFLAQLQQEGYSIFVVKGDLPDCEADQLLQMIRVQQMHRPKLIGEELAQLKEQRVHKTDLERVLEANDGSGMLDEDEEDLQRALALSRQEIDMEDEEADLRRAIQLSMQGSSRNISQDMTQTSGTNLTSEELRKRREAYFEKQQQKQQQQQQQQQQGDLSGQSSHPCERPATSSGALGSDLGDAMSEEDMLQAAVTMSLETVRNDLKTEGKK
OTUB1, sequence (Q96FW1 whole entry): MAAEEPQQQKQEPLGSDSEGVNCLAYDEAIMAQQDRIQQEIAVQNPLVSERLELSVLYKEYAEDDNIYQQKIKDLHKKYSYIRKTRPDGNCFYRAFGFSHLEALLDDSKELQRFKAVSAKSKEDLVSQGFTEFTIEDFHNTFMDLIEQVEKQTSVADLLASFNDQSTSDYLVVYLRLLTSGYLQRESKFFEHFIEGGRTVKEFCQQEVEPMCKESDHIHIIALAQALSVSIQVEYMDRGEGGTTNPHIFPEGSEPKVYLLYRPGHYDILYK
EIF3H, sequence (O15372 whole entry): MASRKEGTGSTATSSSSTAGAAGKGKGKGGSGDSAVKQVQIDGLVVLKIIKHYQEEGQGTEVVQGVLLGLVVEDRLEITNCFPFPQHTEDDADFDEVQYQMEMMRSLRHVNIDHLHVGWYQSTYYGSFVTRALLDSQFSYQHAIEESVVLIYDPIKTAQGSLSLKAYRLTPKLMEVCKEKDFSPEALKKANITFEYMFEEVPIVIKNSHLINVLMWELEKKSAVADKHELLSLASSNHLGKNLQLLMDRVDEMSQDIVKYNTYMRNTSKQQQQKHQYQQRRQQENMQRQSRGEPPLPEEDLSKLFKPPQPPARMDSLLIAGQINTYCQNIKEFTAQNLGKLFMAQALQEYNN

## O=C(CCl)N1CCN(c2nc3ccccc3o2)CC1
ALG13
  log2 ratio of Biotin-Ahx-Ub-VS probe labelling: 0.254
ATXN3
  log2 ratio of Biotin-Ahx-Ub-VS probe labelling: -1.05 (active)
BAP1
  log2 ratio of Biotin-Ahx-Ub-VS probe labelling: -1.05 (active)
EIF3F
  log2 ratio of Biotin-Ahx-Ub-VS probe labelling: -0.704
EIF3H
  log2 ratio of Biotin-Ahx-Ub-VS probe labelling: -0.664
FAM105A
  log2 ratio of Biotin-Ahx-Ub-VS probe labelling: 0.0333
OTUB1
  log2 ratio of Biotin-Ahx-Ub-VS probe labelling: 0.0507
OTUD4
  log2 ratio of Biotin-Ahx-Ub-VS probe labelling: -0.141
OTUD5
  log2 ratio of Biotin-Ahx-Ub-VS probe labelling: -0.83
